The values below come from PubChem BioAssay (NCI).

Test systems include SR leukemia; RPMI-8226 leukemia; OVCAR-8 ovarian; OVCAR-5 ovarian; OVCAR-4 ovarian; SK-OV-3 ovarian; IGROV1 ovarian; OVCAR-3 ovarian; HS 578T breast; NCI/ADR-RES ovarian; T-47D breast; MDA-MB-435 melanoma; SW-620 colon; MCF7 breast; HCT-116 colon; HCC-2998 colon; KM12 colon; BT-549 breast.
Common to all, as to experiment: NCI-60 one-dose screen, 48 h (100 = growth as untreated, 0 = no growth, -100 = all killed)
What all share (settings): 10 µM unless noted

The structures appear in SMILES notation. The panel holds about 83,000 compounds, 20% with a hit somewhere; the sample as a whole holds those more often.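 Testing used 96-well plates and a 48-hour single-concentration exposure. Example: -40 means 40% of the starting cells died.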 Unmarked numbers belong to inactive results. Active and inactive are the calls of the source. The calls were made as follows: active = growth percent below 10; inactive = the rest.

On to `Nc1ncc(-c2ccc3ncnc(N4CCc5cc(F)c(Cl)cc54)c3c2)cn1`, for which the growth was 18% in the assay on SR leukemia; -14.7% (active) in the assay on RPMI-8226 leukemia; 33.5% in the assay on OVCAR-8 ovarian; 19.8% in the assay on OVCAR-5 ovarian; 31.7% with OVCAR-4 ovarian; 20.5% in the assay on SK-OV-3 ovarian. The growth was -11.2% (active) in the assay on IGROV1 ovarian; 13.5% in the assay on OVCAR-3 ovarian; -12.8% (active) in the assay on HS 578T breast; 38.4% with NCI/ADR-RES ovarian; 13.5% in the assay with T-47D breast; 27.1% with MDA-MB-435 melanoma. In addition, the growth is 40.7% in the assay on SW-620 colon; 11.9% in the assay with MCF7 breast; 20.5% in the assay with HCT-116 colon; 31.6% with HCC-2998 colon; 50.6% with KM12 colon.

Take `NC(N)=Nc1ccc(Oc2cccc(NC(N)=Nc3ccc(I)cc3F)c2)cn1`: the growth was 7.24% (active) with SR leukemia; 34.1% with RPMI-8226 leukemia; 77.6% in the assay on OVCAR-8 ovarian; 49% in the assay on OVCAR-5 ovarian; 66.6% in the assay with OVCAR-4 ovarian; 67.2% in the assay with SK-OV-3 ovarian. Besides, the growth in the assay with IGROV1 ovarian was 39.7%; in the assay on OVCAR-3 ovarian, 41.7%; in the assay with HS 578T breast it was 53.3%; in the assay with NCI/ADR-RES ovarian, 95.2%; in the assay with T-47D breast it was 26.1%; in the assay with BT-549 breast, 89.5%. In addition, the growth in the assay on MDA-MB-435 melanoma was 68.3%; in the assay on SW-620 colon it was 76.3%; in the assay with MCF7 breast it was 7.64% (active); in the assay on HCT-116 colon, 58.2%; in the assay on HCC-2998 colon it was 70.9%; with KM12 colon, 47.7%.

On to `CC1(C)[C@@H](O)CC[C@]2(C)[C@H]3CC[C@@H]4[C@H]5[C@H](C(=O)/C=C\c6ccc([N+](=O)[O-])cc6)CC[C@]5(O)CC[C@@]4(C)[C@]3(C)CC[C@@H]12`, for which the growth with SR leukemia is 1.04% (active); with RPMI-8226 leukemia, 11.7%; in the assay with OVCAR-8 ovarian, 76.8%; in the assay with OVCAR-5 ovarian, 92%; in the assay with OVCAR-4 ovarian, 41.1%; with SK-OV-3 ovarian it was 107%. Besides, the growth with IGROV1 ovarian is 56.6%; in the assay on OVCAR-3 ovarian it was 43.2%; with HS 578T breast it was 59.9%; in the assay with NCI/ADR-RES ovarian it was 64%; in the assay with T-47D breast it was 57.7%; in the assay on MDA-MB-435 melanoma it was 36.1%. For the same compound, the growth in the assay with SW-620 colon was 30.2%; in the assay on MCF7 breast, 38.7%; with HCT-116 colon, 4.14% (active); with HCC-2998 colon, 77.2%; in the assay with KM12 colon, 53.3%.

For the compound `COc1cc(-c2nn(C(C)(C)C)cc2-c2ccnc(NCCCNS(=O)(=O)c3ccc(F)cc3)n2)ccc1Cl`, the growth is 48.8% in the assay on SR leukemia; 75.1% in the assay with RPMI-8226 leukemia; 89.2% in the assay on OVCAR-8 ovarian; 82.3% in the assay with OVCAR-5 ovarian; 54.2% with OVCAR-4 ovarian; 104% with SK-OV-3 ovarian. In addition, the growth was 61.6% in the assay on IGROV1 ovarian; 90.7% in the assay on OVCAR-3 ovarian; 81% in the assay on HS 578T breast; 79.9% with NCI/ADR-RES ovarian; 85.1% with T-47D breast; 75% in the assay on MDA-MB-435 melanoma. Further, the growth in the assay with SW-620 colon was 95.9%; in the assay on MCF7 breast it was 74.3%; in the assay on HCT-116 colon, 56.1%; with HCC-2998 colon, 108%; in the assay on KM12 colon it was 78.5%.

As for `Nc1nc(Nc2ccccc2SSc2ccccc2Nc2nc(N)nc(-c3cccc(Br)c3)n2)nc(-c2cccc(Br)c2)n1`, the growth is -44% (active) in the assay on SR leukemia; 59.6% in the assay with RPMI-8226 leukemia; 68.4% with OVCAR-8 ovarian; 95.5% with OVCAR-5 ovarian; 73% in the assay with OVCAR-4 ovarian; 131% with SK-OV-3 ovarian. For the same compound, the growth with IGROV1 ovarian was 54.9%; with OVCAR-3 ovarian it was 100%; in the assay on HS 578T breast, 74.3%; in the assay on NCI/ADR-RES ovarian it was 21.3%; in the assay on T-47D breast, 62.6%; with MDA-MB-435 melanoma it was 93.9%. For the same compound, the growth with SW-620 colon was 98.5%; in the assay with MCF7 breast it was 69.2%; in the assay on HCT-116 colon, 47.8%; in the assay with HCC-2998 colon, 120%; in the assay with KM12 colon, 23.6%.

Consider `COc1ccc(S(=O)(=O)NCCCNc2nccc(-c3cn(C(C)(C)C)nc3-c3ccc(Cl)c(OC)c3)n2)cc1`, for which the growth in the assay with SR leukemia was 48.8%; in the assay with RPMI-8226 leukemia it was 84.7%; with OVCAR-8 ovarian, 87.9%; in the assay on OVCAR-5 ovarian, 90.3%; with OVCAR-4 ovarian it was 58.9%; in the assay with SK-OV-3 ovarian, 103%. Further, the growth in the assay with IGROV1 ovarian was 57.9%; in the assay on OVCAR-3 ovarian, 97.5%; with HS 578T breast, 82.9%; with NCI/ADR-RES ovarian, 87.8%; with T-47D breast, 77.3%; in the assay with MDA-MB-435 melanoma, 89.6%. Besides, the growth in the assay with SW-620 colon is 99.3%; in the assay with MCF7 breast, 82.4%; with HCT-116 colon, 66.6%; in the assay on HCC-2998 colon, 124%; in the assay with KM12 colon it was 93%.

In the case of `C=CC(=O)N1CC=C(c2cc3c(N[C@H](C)c4ccccc4)ncnc3[nH]2)CC1`, the growth in the assay on SR leukemia was 66.7%; in the assay with RPMI-8226 leukemia it was 85.8%; in the assay with OVCAR-8 ovarian it was 85.8%; in the assay with OVCAR-5 ovarian, 37.5%; in the assay on OVCAR-4 ovarian it was 71.9%; in the assay with SK-OV-3 ovarian, 47.4%. The growth was 6.95% (active) in the assay on IGROV1 ovarian; 70.3% with OVCAR-3 ovarian; 39.9% with HS 578T breast; 89.5% with NCI/ADR-RES ovarian; 71.6% with T-47D breast; 95% with MDA-MB-435 melanoma. The growth with SW-620 colon is 87%; in the assay on MCF7 breast, 75.5%; with HCT-116 colon, 86.1%; with HCC-2998 colon, 89.6%; with KM12 colon it was 98.9%.

Consider `CC(C)(C)c1ccc(C(=O)Nc2sc3c(c2C(N)=O)CCC(O)C3)cc1` (stereo unspecified), for which the growth in the assay with SR leukemia was 25.8%; in the assay on RPMI-8226 leukemia, 16.3%; in the assay on OVCAR-8 ovarian, 43.4%; in the assay on OVCAR-5 ovarian, 66.5%; in the assay with OVCAR-4 ovarian, 68.5%; with SK-OV-3 ovarian, 70.1%. The growth in the assay with IGROV1 ovarian is 44.9%; in the assay with OVCAR-3 ovarian it was 55.3%; in the assay with HS 578T breast, 82.9%; with NCI/ADR-RES ovarian, 49.9%; in the assay with T-47D breast, 28.8%; with BT-549 breast, 58.5%. Further, the growth with MDA-MB-435 melanoma is 32.2%; in the assay on SW-620 colon it was 7.55% (active); in the assay on MCF7 breast, 5.17% (active); with HCT-116 colon, 26.3%; in the assay with HCC-2998 colon, 37.4%; in the assay with KM12 colon, 11.7%.

For the compound `CC1(C)CC[C@]2(CN)CC[C@]3(C)C(=CC[C@@H]4[C@@]5(C)CCCNC(C)(C)[C@@H]5CC[C@]43C)[C@H]2C1`, the growth was 61.7% in the assay with SR leukemia; 81.3% in the assay with RPMI-8226 leukemia; 101% in the assay on OVCAR-8 ovarian; 105% in the assay with OVCAR-5 ovarian; 103% in the assay on OVCAR-4 ovarian; 106% in the assay on SK-OV-3 ovarian. In addition, the growth in the assay with IGROV1 ovarian is 98.1%; in the assay with OVCAR-3 ovarian, 106%; with HS 578T breast it was 108%; in the assay on NCI/ADR-RES ovarian, 105%; in the assay with T-47D breast, 78.3%; with BT-549 breast, 101%. The growth is 97.3% in the assay on MDA-MB-435 melanoma; 102% with SW-620 colon; 85.7% in the assay with MCF7 breast; 90.6% in the assay with HCT-116 colon; 45.9% in the assay with HCC-2998 colon; 101% in the assay on KM12 colon.
